In the library only some 2.4% were active in any assay of this set; here they are far more common.
D2 ag-1: Beta-Arrestin HTS for Positive Allosteric Modulators of the Human D2 Dopamine Receptor: Agonists | D(2) dopamine receptor (Homo sapiens), P14416 | DiscoveRx PathHunter D2 beta-arrestin, luminescence, 90 min; 100% = 57 uM dopamine signal | activation, % (no concentration beside the values) | 360,000 tested, 0.084% active | AID 624465, 2012; in the data active = activation above about 40%; inconclusive = between about 15% and that limit
Target sequence (P14416 whole entry, looked up): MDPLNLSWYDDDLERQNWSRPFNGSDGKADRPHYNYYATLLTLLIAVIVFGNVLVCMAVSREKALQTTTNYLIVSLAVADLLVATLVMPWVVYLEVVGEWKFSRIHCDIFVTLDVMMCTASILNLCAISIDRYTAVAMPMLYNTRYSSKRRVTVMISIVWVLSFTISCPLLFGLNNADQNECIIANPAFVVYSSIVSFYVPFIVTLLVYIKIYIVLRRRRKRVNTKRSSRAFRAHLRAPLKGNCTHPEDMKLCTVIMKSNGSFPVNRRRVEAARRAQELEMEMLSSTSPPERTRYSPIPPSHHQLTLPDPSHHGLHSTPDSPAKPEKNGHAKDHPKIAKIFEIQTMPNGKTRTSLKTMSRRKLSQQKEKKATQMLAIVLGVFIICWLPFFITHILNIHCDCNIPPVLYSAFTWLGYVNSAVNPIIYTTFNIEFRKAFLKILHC
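Agonist mode: compounds alone added to overnight-plated D2 PathHunter cells for 90 min at 37 C, with 57 uM final dopamine (EC100) defining full response. Beta-arrestin recruitment detected by chemiluminescent reagent, read after 1 h at ambient temperature.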
D2 antag: HTS Assay for Allosteric Antagonists of the Human D2 Dopamine Receptor: Primary Screen for Antagonists | D(2) dopamine receptor (Homo sapiens), P14416 | 340,000 tested, 2% active | HEK293 TREx D2 cells, calcium flux, dopamine EC80 | inhibition, % at 10 µM; in the data active = inhibition above about 30%; inactive = below that, where a call was filed; also: 0% is about no effect
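Read-out: kinetic calcium fluorescence (1 cycle/s) in inducible HEK293 T-REx D2 cells after an EC80 dopamine addition that followed 180 s compound preincubation. Loss of the dopamine response indicates antagonism.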
D2 PAM-1: Beta-Arrestin HTS for Positive Allosteric Modulators of the Human D2 Dopamine Receptor: Potentiators. potentiation, % (test concentration not listed). 360,000 tested, 0.23% active. D(2) dopamine receptor (Homo sapiens), P14416. DiscoveRx D2 beta-arrestin cells, luminescence, 90 min; 100% = 57 uM dopamine signal; in the data active = potentiation above about 50%; inconclusive = mostly about 30% to 49%
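D2 cells co-treated with compound plus 50 nM dopamine (EC20) for 90 min at 37 deg C to detect potentiation. Beta-arrestin recruitment was read as enzyme-fragment luminescence after 1 h at ambient temperature. Full response was set by 57 uM dopamine.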
D2 ag-2: HTS Assay for Allosteric Agonists of the Human D2 Dopamine Receptor: Primary Screen for Agonists; D(2) dopamine receptor (Homo sapiens), P14416; activation, % at 2 µM; AID 485358, 2010; HEK293 T-REx D2 cells, calcium flux agonist mode; 340,000 tested, 0.53% active;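 active = activation over 3 SD above normal in the single-dose calcium agonist read, cut at about 30% in these data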; also: 0% is about no effect
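Tetracycline-induced HEK293 Trex cells with D2 receptor force-coupled to calcium signaling, plated overnight at 30 C and loaded with no-wash calcium dye. Calcium flux read kinetically for 180 s after compound addition; responses flag agonists.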
D2 PAM-2: HTS Assay for Positive Allosteric Modulators of the Human D2 Dopamine Receptor: Primary Screen for Potentiators | potentiation, % at 10 µM | HEK293 T-REx D2, calcium flux, EC20 dopamine potentiation | D(2) dopamine receptor (Homo sapiens), P14416 | 340,000 tested, 0.34% active;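 active = potentiation over 3 SD above the plate norm, cut at about 30% in these data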; also: 0% is about no effect
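Using a no-wash calcium dye in inducible, force-coupled HEK293 Trex cells expressing D2, we tracked fluorescence each second for 180 s after compound, then for 180 s after EC20 dopamine to detect augmented signalling.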
The depositor's hits bear a star; ? = inconclusive; . = no result given.

SMILES | D2 ag-1 | D2 antag | D2 PAM-1 | D2 ag-2 | D2 PAM-2
CC(C)Oc1cccc(C(=O)Nc2ccccc2N2CCOCC2)c1 | 2.1 | 33.4* | -1.9 | -0.4 | -1.8
CC(C)NC(=O)Cc1ccc(Br)cc1 | -0.7 | 4.3 | 6.2 | 0.6 | 3.8
O=C(C1CC1)N1CCc2cc(Br)cc(S(=O)(=O)N3CCCCCC3)c21 | -1.4 | -13.5 | -6.2 | 1.3 | 9.5
Cc1ccc2onc(CC(=O)Nc3ccc(C(C)C)cc3)c2c1 | . | . | . | 0.6 | -5.7
Cc1ccc(NC(=O)CNC2CCCCC2)cc1Cl | -8.4 | 30.3* | -6.1 | 0.2 | 10.4
Cc1nc2scc(C)n2c(=O)c1S(=O)(=O)N1CCN(c2ccccc2)CC1 | 1.2 | 31.8* | -0.3 | -0.7 | 0.3
CCC(C)c1ccccc1OCCOCCN1CCCC1 (stereo not given) | 0.7 | 54.0* | -27.4 | -2.1 | -17.1
COc1cc(-c2nc(Cn3nnc(C(=O)Nc4cccc(Cl)c4)c3C)c(C)o2)cc(OC)c1OC | . | . | . | 0.8 | -1.6
COc1ccc([N+](=O)[O-])cc1NC(=O)Nc1ccccc1 | -1.4 | 37.0* | -32.9 | -0.1 | -25.5
Cc1ccc(-c2nn(-c3cccc(F)c3)cc2CN2CCN(c3ccccn3)CC2)o1 | -4.2 | 80.2* | -18.4 | 7.4 | -26.0
CC(C)c1ccc2c(c1)NC(c1ccc(F)cc1)=NC(c1cccs1)=N2 | . | . | . | -0.9 | 3.3
CC(C)(C)NC(=O)CN(Cc1ccc2c(c1)OCO2)C(=O)CCC(=O)Nc1nccs1 | -3.0 | 11.5 | -1.6 | 0.0 | 14.5
COc1ccc(-c2nc(SCC(=O)Nc3ccccc3)c(-c3ccc(F)cc3)[nH]2)cc1OC | . | . | . | 1.3 | -14.5
O=C(c1ccco1)N1CCN(CCOc2ccc(F)cc2)CC1 | 10.0 | -12.7 | 3.3 | -2.2 | 4.0
CCN1/C(=C/C=C/c2oc3ccc4ccccc4c3[n+]2CC)Oc2ccc3ccccc3c21 | 3.3 | 6.6 | 0.4 | 44.9* | -4.3
O=C(CNS(=O)(=O)c1ccccc1)OCC(=O)c1cccc([N+](=O)[O-])c1 | -17.0 | 11.4 | -30.9 | 0.5 | 0.8
CC(=O)Nc1ccc(NC(=O)COC(=O)c2ccccc2SCC(=O)N2CCCC2)cc1 | -0.6 | 14.3 | 0.1 | 0.5 | -3.4
COc1ccc(OC)c(CNS(=O)(=O)c2ccc3c(c2)CCCN3C(C)=O)c1 | . | . | . | 1.7 | -4.2
CCNCc1ccccc1OCc1ccccc1 | -1.5 | 5.7 | -10.0 | 0.2 | -10.0
CCCOc1ccc(C2C(=O)N(C3CCCCCC3)CC(=O)N2Cc2ccc(OC)cc2)cc1OC (stereo not given) | . | . | . | 1.3 | -13.9
COc1ccc(S(=O)(=O)N(Cc2cccnc2)Cc2cc3ccccc3[nH]c2=O)cc1 | 2.7 | 7.8 | 3.6 | 0.6 | 5.0
CN1CCCN(C(=O)CNC(=O)Cc2ccccc2)CC1 | -0.7 | 1.8 | -10.7 | 1.3 | 8.7
COc1ccccc1-c1noc(-c2ccc(NCc3cccnc3)c([N+](=O)[O-])c2)n1 | . | . | . | -0.6 | -0.8
COc1ccc(-c2cn[nH]c2-c2ccc(OCc3ccc(F)cc3)cc2O)cc1OC | 2.5 | 44.7* | -9.6 | -1.1 | -11.3
CN1CCC(=O)N([C@H](CSc2ccccc2)c2ccccc2)CC1 | -2.9 | 6.0 | -17.8 | -0.8 | -18.3
SMILES | D2 ag-1 | D2 antag | D2 PAM-1 | D2 ag-2 | D2 PAM-2
CCOC(=O)c1cnn(Cc2ccccc2)c1N | 0.3 | 1.2 | 8.2 | -0.4 | -0.7
CCCOc1ccc(OCCOCCN2CCc3ccccc3C2)cc1 | -0.3 | 31.4* | 1.3 | 13.8 | -26.3
Cn1c(=O)cc(OCCCC(=O)NCCN2CCN(c3ccccc3F)CC2)c2ccccc21 | -2.4 | 35.6* | -9.1 | 32.5* | -24.9
O=C(NC1CCN(Cc2ccccc2)CC1)c1c(Cl)cccc1Cl | -2.5 | -6.0 | -25.2 | 0.5 | 4.0
COc1cc(/C=C/c2nc3cc(Cl)ccc3c(=O)n2-c2ccc(C)cc2C)cc(OC)c1OC | . | . | . | . | -10.2
CCOC(=O)CN1C(=O)C(Sc2n[nH]c(-c3ccc(C)cc3)n2)CCc2ccccc21 (stereo not given) | -4.1 | 60.8* | -27.0 | 0.1 | -20.8
O=S(=O)(NCC(c1ccco1)S(=O)(=O)c1ccccc1)c1cc(F)ccc1F (stereo not given) | . | . | . | 0.6 | 1.5
O=C(O)c1cc(=O)n(Cc2ccccc2)c(=O)[nH]1 | -0.1 | 8.5 | -8.4 | 0.8 | 12.2
Cc1c(Cl)cccc1NC(=O)CSc1nc2ncccc2o1 | . | . | . | . | -0.7
O=C1OC(c2ccccc2)(c2ccc(O)cc2)c2ccccc21 (stereo not given) | -0.7 | . | -2.3 | . | .
COc1ccccc1C(=O)N1CCN(Cc2nc3cc([N+](=O)[O-])ccc3n2C)CC1 | -4.4 | 35.7* | -9.9 | -0.3 | -4.2
CCOC(=O)c1sc(/N=C/c2c(O)ccc3ccccc23)cc1C | -2.3 | 31.4* | -14.6 | -0.6 | 1.1
COc1ccc(N(CC(=O)Nc2cc(C)cc(C)c2)S(=O)(=O)c2ccccc2[N+](=O)[O-])c(OC)c1 | 0.8 | 53.4* | -3.9 | 0.2 | 8.9
COc1ccc(NC(=O)c2ccc3c(c2)C(=O)N(CC2CCCO2)C3=O)c(OC)c1 (stereo not given) | 4.6 | 20.8 | 0.5 | 2.2 | 37.4*
CC(=O)Nc1ccc(NC(=O)CSc2ccc3nnc(CCNC(=O)c4ccccc4)n3n2)cc1 | -2.0 | -3.2 | -6.3 | 0.9 | -3.9
Cc1cc(NC(=O)CN2CCC(O)CC2)nc2c1c(=O)oc1ccccc12 | . | . | . | 0.2 | 23.6
CCOCCCNC(=O)c1ccc(CN2CCc3ccccc3C2)cc1 | 0.0 | . | -37.7 | . | .
COC(=O)CSc1nnc(-c2ccc(S(=O)(=O)NCc3ccccc3Cl)cc2)o1 | 2.7 | 33.3* | 29.4 | 0.3 | 9.7
COc1ccc(C2NC(=O)NC(C)=C2C(=O)OCc2ccccc2)cc1 (stereo not given) | 8.2 | 4.0 | 4.5 | -2.2 | 3.8
Cc1ccc(NC(=O)N2CCN(c3ncccc3C(F)(F)F)CC2)cc1 | -2.4 | 37.4* | -28.4 | -0.3 | -13.3
CCc1ccc(NC(=O)CSc2nc3ccsc3c(=O)n2C(C)CC)cc1 (stereo not given) | . | . | . | 0.0 | .
CN(CCCNC(=O)c1cccn2c(=O)c3ccccc3nc12)Cc1ccccc1 | -3.4 | 31.0* | -20.4 | 0.3 | -20.7
CC(C)(C)c1ccc(C(=O)NC2CCN(Cc3ccccc3)CC2)cc1 | -2.9 | 53.9* | -35.1 | 0.7 | -21.0
Cc1ccc(NC(=O)C(C)[n+]2ccccc2)cc1[N+](=O)[O-] (stereo not given) | -2.9 | 59.9* | -18.7 | -0.2 | -18.5
CCCC(=O)Nc1cc(C)c2c(=O)oc3ccccc3c2n1 | -6.0 | -18.7 | 1.4 | -0.5 | 14.9
COc1cccc(OC)c1-c1nn(-c2ncc(C(F)(F)F)cc2Cl)c(=O)o1 | -6.3 | 37.7* | -11.7 | 2.9 | 10.4
O=C(Cc1ccccc1)NCC(=O)N1CCCC1 | -2.8 | 34.6* | -6.3 | 1.5 | 5.2

Screening data as filed in PubChem BioAssay.
